In publication PMC6925144, “A prospective compound screening contest identified broader inhibitors for Sirtuin 1” (Scientific Reports, 2019):

What follows are compounds tested against NAD-dependent deacetylase Sirtuin 1 (human, UniProt Q96EB6) (assay: primary screen, percent inhibition; higher = more effect of the substance). Details: 10 µM.
Design: mean of n = 4
Protocol: Note that the inhibitory assay was conducted with NAD+.

Sequence of NAD-dependent deacetylase Sirtuin 1 (Q96EB6 2-747 limits assumed): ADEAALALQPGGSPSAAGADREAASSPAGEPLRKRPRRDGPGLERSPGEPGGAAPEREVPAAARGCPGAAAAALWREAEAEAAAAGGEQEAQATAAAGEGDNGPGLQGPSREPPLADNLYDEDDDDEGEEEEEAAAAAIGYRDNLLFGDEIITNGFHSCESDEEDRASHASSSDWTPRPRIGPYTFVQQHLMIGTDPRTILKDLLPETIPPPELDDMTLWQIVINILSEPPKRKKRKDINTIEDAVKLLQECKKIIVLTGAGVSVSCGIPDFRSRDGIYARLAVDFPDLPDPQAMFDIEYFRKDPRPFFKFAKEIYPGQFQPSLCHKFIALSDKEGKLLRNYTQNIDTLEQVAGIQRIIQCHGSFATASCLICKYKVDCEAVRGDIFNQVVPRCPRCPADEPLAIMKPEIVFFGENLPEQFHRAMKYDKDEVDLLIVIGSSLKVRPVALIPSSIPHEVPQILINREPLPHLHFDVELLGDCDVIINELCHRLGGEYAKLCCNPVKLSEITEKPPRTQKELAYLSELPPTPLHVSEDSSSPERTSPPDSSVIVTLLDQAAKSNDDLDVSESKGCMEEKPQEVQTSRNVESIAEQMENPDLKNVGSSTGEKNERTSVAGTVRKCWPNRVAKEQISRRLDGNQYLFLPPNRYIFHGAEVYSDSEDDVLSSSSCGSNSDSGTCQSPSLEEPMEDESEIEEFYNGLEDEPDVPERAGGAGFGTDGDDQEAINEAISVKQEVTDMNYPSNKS

Structure (SMILES) | TSA(without NAD+) / Inhibitory assay (Promega kit) / Mean (%) | TSA(with NAD+) / Inhibitory assay (Promega kit) / Mean (%)
O=C(COc1ccccc1C(=O)Nc1ccc(S(=O)(=O)Nc2nccs2)cc1)Nc1cccc(C(F)(F)F)c1 | 10.1% | –
NC(=O)C1CCN(c2nc(-c3cccnc3)nc3sc4c(c23)CCCC4)CC1 | – | 39.7%
COc1ccc(NC(=O)c2ccc(NC(=O)COC(=O)C34CC5CC(CC(Br)(C5)C3)C4)cc2)cc1 | 17.2% | –
Cc1nc(N2CCC(C(N)=O)CC2)c2c3c(sc2n1)CCCCC3 | 14.5% | –
Cc1nc(N2CCC(C(N)=O)CC2)c2c3c(sc2n1)CCCC3 | 11.5% | –
CC(=C/c1ccccc1)/C=N/NC(=O)c1cc(-c2ccc(C)cc2)n[nH]1 | 0.0522% | –
O=C(Nc1cccc(S(=O)(=O)N2CCOCC2)c1)c1cn(-c2ccccc2)nc1-c1ccc(Cl)cc1 | 13.8% | –
Cc1ccc(C(C)(C)C)cc1S(=O)(=O)Nc1cccc(C(=O)NNC(=O)c2cccc(S(=O)(=O)Nc3cccc(C(F)(F)F)c3)c2)c1 | -8.09% | –
